Assay results taken from the supplement of paper PMC13094657.
± gives the standard deviation of the averaged measurements.
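Note: viability of the cells left after supernatant collection, read with Deep Blue dye added for 4 h, as absorbance at 570 nm minus 600 nm.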

These molecules were tested on MDA-MB-231 (assay: cell viability relative to vehicle unstimulated control (fraction); higher = more viable cells). Details: pre-treatment time: 18 h then 24 h IFNg/TNF.
With `CC(C)=CCC[C@@H](C)CCO` [(R)-Citronellol] (compound dose: 10 uM) the cell viability was 1.029 ± 0.0012.
Molecule `C=C1C(=O)O[C@@H]2C[C@@]3(C)CCC[C@H](C)C3=C[C@H]12` [Alantolactone] (compound dose: 10 uM) has a cell viability of 0.909 ± 0.023.
`COc1ccc(-c2coc3cc(O)ccc3c2=O)cc1` [Formononetin] (compound dose: 10 uM) was tested, and the cell viability was 0.988 ± 0.032.
In the case of `CC1(C)[C@@H](O[C@H]2O[C@H](C(=O)O)[C@@H](O)[C@H](O)[C@H]2O[C@@H]2O[C@H](C(=O)O)[C@@H](O)[C@H](O)[C@H]2O)CC[C@]2(C)[C@H]3C(=O)C=C4[C@@H]5C[C@@](C)(C(=O)O)CC[C@]5(C)CC[C@@]4(C)[C@]3(C)CC[C@@H]12` [Glycyrrhizic acid] (compound dose: 10 uM), the cell viability is reported as 1.05 ± 0.075.
For `CC(C)=C[C@H]1C[C@](C)(O)[C@H]2[C@H]3CC[C@@H]4[C@@]5(C)CC[C@H](O[C@@H]6O[C@H](CO)[C@@H](O)[C@H](O[C@@H]7O[C@H](CO)[C@@H](O)[C@H](O)[C@H]7O)[C@H]6O[C@@H]6O[C@@H](CO)[C@H](O)[C@H]6O)C(C)(C)[C@@H]5CC[C@@]4(C)[C@@]34CO[C@@]2(C4)O1` [Bacoside A3] (compound dose: 10 uM), the cell viability was 0.944 ± 0.034.
`COc1ccc2c(c1O)-c1c(O)c(OC)cc3c1[C@H](C2)[N+](C)(C)CC3` [Magnoflorine] (compound dose: 10 uM) gave a cell viability of 0.966 ± 0.05.
`CC(C)=CCC[C@](C)(O)[C@@H]1CC=C(C)CC1` [alpha-Bisabolol] (compound dose: 10 uM) showed a cell viability of 0.9925 ± 0.0046.
Work on `C=C(C)[C@@H]1CC[C@]2(C(=O)O)CC[C@]3(C)[C@H](CC[C@@H]4[C@@]5(C)CC[C@H](O[C@@H]6OC[C@H](O)[C@H](O)[C@H]6O[C@@H]6O[C@@H](C)[C@H](O)[C@@H](O)[C@H]6O)[C@@](C)(CO)[C@@H]5CC[C@]43C)[C@@H]12` [Pulchinenoside A] (compound dose: 10 uM) yielded a cell viability of 1.04 ± 0.051.
`COC(=O)C1=CO[C@@H](O[C@@H]2O[C@H](CO)[C@@H](O)[C@H](O)[C@H]2O)[C@@H]2C(CO)=C[C@H](O)[C@H]12` [Methyl deacetylasperulosidate] (compound dose: 10 uM) gave a cell viability of 0.956 ± 0.085.
`CC1=CC23C(=O)C(C=C4COC(C)(C)OC4C24OC(C)(C)OC14)C1C(CC3C)C1(C)C` (stereo not drawn) [Ingenol-3,4,5,20-diacetonide] (compound dose: 10 uM) showed a cell viability of 1.09 ± 0.23.
In the case of `C[C@H]1[C@H](C)CC[C@]2(CO)CC[C@]3(C)C(=CC[C@@H]4[C@@]5(C)CC[C@H](O)C(C)(C)[C@@H]5CC[C@]43C)[C@H]12` [Uvaol] (compound dose: 10 uM), the cell viability is reported as 1.03 ± 0.14.
`C[C@@H]1CC[C@]2(C(=O)O[C@@H]3O[C@H](CO)[C@@H](O)[C@H](O)[C@H]3O)CC[C@]3(C)C(=CC[C@@H]4[C@@]5(C)CC[C@H](O)[C@](C)(C(=O)O)[C@@H]5CC[C@]43C)[C@@H]2[C@]1(C)O` [Ilexsaponin A] (compound dose: 10 uM) was tested, and the cell viability was 1.02 ± 0.016.
Molecule `C=C1[C@H](OC(C)=O)[C@@H](O)[C@@H](OC(=O)c2cccnc2)C(C)(C)/C=C/[C@H](C)[C@H](OC(C)=O)[C@@]2(O)C[C@@](C)(OC(C)=O)[C@H](OC(=O)c3ccccc3)[C@@H]2[C@H]1OC(C)=O` [Jatrophane 5] (compound dose: 10 uM) has a cell viability of 1.12 ± 0.027.
In the case of `CC(C)=CCC[C@](C)(O)[C@H]1CC[C@]2(C)[C@@H]1[C@H](O)C[C@@H]1[C@@]3(C)CC[C@H](O[C@@H]4O[C@H](CO)[C@@H](O)[C@H](O)[C@H]4O[C@@H]4O[C@H](CO)[C@@H](O)[C@H](O)[C@H]4O)C(C)(C)[C@@H]3CC[C@]12C` [20(S)-Ginsenoside Rg3] (compound dose: 10 uM), the cell viability is reported as 1 ± 0.046.
For `COC(=O)c1cccnc1` [Methyl nicotinate] (compound dose: 10 uM), the cell viability was 0.974 ± 0.037.
`CC(CCC(OC1OC(COC2OC(CO)C(O)C(O)C2O)C(O)C(O)C1OC1OC(CO)C(O)C(O)C1O)C(C)(C)O)C1CCC2(C)C3CC=C4C(CCC(OC5OC(COC6OC(CO)C(O)C(O)C6O)C(O)C(O)C5O)C4(C)C)C3(C)C(=O)CC12C` (stereo not drawn) [11-oxo-mogroside V] (compound dose: 10 uM) gave a cell viability of 1.1 ± 0.12.
For `CC1(C)CC[C@]2(C(=O)O[C@@H]3O[C@H](CO)[C@@H](O)[C@H](O)[C@H]3O)CC[C@]3(C)C(=CC[C@@H]4[C@@]5(C)CC[C@H](O[C@@H]6O[C@H](C(=O)O)[C@@H](O)[C@H](O)[C@H]6O)C(C)(C)[C@@H]5CC[C@]43C)[C@@H]2C1` [Chikusetsusaponin Iva] (compound dose: 10 uM), the cell viability was 0.986 ± 0.01.
For `CC(C)=CCC[C@@H](C)CC=O` [Citronellal] (compound dose: 10 uM), the cell viability was 1.067 ± 0.0084.
Molecule `C=C(C)[C@@H]1CC=C(C)CC1` [(-)-Limonene] (compound dose: 10 uM) has a cell viability of 1.1 ± 0.035.
Work on `C=C(C)[C@@H]1CC[C@]2(C(=O)O)CC[C@]3(C)[C@H](CC[C@@H]4[C@@]5(C)CC[C@H](OC(=O)CC(C)(C)C(=O)O)C(C)(C)[C@@H]5CC[C@]43C)[C@@H]12` [Bevirimat] (compound dose: 10 uM) yielded a cell viability of 1.018 ± 0.0069.
`C[C@@H]1O[C@@H](O[C@H]2[C@H](OC(=O)[C@]34CCC(C)(C)C[C@H]3C3=CC[C@@H]5[C@@]6(C)C[C@H](O)[C@H](O[C@@H]7O[C@H](CO)[C@@H](O)[C@H](O[C@@H]8O[C@H](CO)[C@@H](O)[C@H](O)[C@H]8O)[C@H]7O)C(CO)(CO)[C@@H]6CC[C@@]5(C)[C@]3(C)C[C@H]4O)OC[C@H](O)[C@@H]2O)[C@H](O)[C@H](O)[C@H]1O[C@@H]1OC[C@@H](O)[C@H](O[C@@H]2OC[C@](O)(CO)[C@H]2O)[C@H]1O` [Platycodin D2] (compound dose: 10 uM) was tested, and the cell viability was 0.7561 ± 0.0061.
For `CC1(C)CC[C@]2(C(=O)O)CC[C@]3(C)C(=CC[C@@H]4[C@@]5(C)CC[C@H](O)C(C)(C)[C@@H]5CC[C@]43C)[C@@H]2C1` [Oleanolic Acid] (compound dose: 10 uM), the cell viability was 0.984 ± 0.035.
With `CC1(C)CC[C@]2(C(=O)O[C@@H]3O[C@H](CO[C@@H]4O[C@H](CO)[C@@H](O)[C@H](O)[C@H]4O)[C@@H](O)[C@H](O)[C@H]3O)CC[C@]3(C)C(=CC[C@@H]4[C@@]5(C)CC[C@H](O[C@@H]6OC[C@H](O)[C@H](O)[C@H]6O)[C@@](C)(CO)[C@@H]5CC[C@]43C)[C@@H]2C1` [Asperosaponin VI] (compound dose: 10 uM) the cell viability was 0.9877 ± 0.0023.
For `CC1=CC23C(=O)C(C=C4COC(C)(C)OC4C2(O)C1O)C1C(CC3C)C1(C)C` (stereo not drawn) [Ingenol-5,20-acetonide] (compound dose: 10 uM), the cell viability was 0.948 ± 0.042.
For `COc1cc2ccc(=O)oc2cc1O[C@@H]1O[C@H](CO)[C@@H](O)[C@H](O)[C@H]1O` [Scopolin] (compound dose: 10 uM), the cell viability was 1.015 ± 0.0034.
Molecule `C=C(C)[C@H]1C=C[C@@](C)(O)CC1` [cis-Isolimonenol] (compound dose: 10 uM) has a cell viability of 0.972 ± 0.02.
With `C=C(C)[C@@H]1CC[C@]2(CO)CC[C@]3(C)[C@H](CC[C@@H]4[C@@]5(C)CC[C@H](O)C(C)(C)[C@@H]5CC[C@]43C)[C@@H]12` [Betulin] (compound dose: 2 uM) the cell viability was 0.842 ± 0.04.
For `CSC(=O)OCC1=C[C@@H]2OC(=O)C3=CO[C@@H](O[C@@H]4O[C@H](CO)[C@@H](O)[C@H](O)[C@H]4O)[C@H]1[C@@H]32` [Paederoside] (compound dose: 10 uM), the cell viability was 1.14 ± 0.027.
Work on `C[C@@H]1CC[C@]2(C(=O)O)CC[C@]3(C)C(=CC[C@@H]4[C@@]5(C)CC[C@H](O)[C@@](C)(CO)[C@@H]5CC[C@]43C)[C@@H]2[C@]1(C)O` [Rotundic acid] (compound dose: 10 uM) yielded a cell viability of 0.8829 ± 0.0033.
In the case of `CC1(C)CC[C@]2(C(=O)O)CC[C@]3(C)C(=CC[C@@H]4[C@@]5(C)C[C@@H](O)[C@H](O)C(C)(C)[C@@H]5CC[C@]43C)[C@@H]2C1` [Maslinic acid] (compound dose: 10 uM), the cell viability is reported as 0.962 ± 0.032.
With `CC1CCC(C(C)C)C(O)C1` [(1R,2S,5R)-(-)-menthol] (compound dose: 10 uM) the cell viability was 0.935 ± 0.035.
Molecule `C=C(CCC=C(C)C)[C@H]1CC[C@]2(C)[C@@H]1[C@H](O)C[C@@H]1[C@@]3(C)CC[C@H](O)C(C)(C)[C@@H]3[C@@H](O[C@@H]3O[C@H](CO)[C@@H](O)[C@H](O)[C@H]3O)C[C@]12C` [Ginsenoside Rk3] (compound dose: 10 uM) has a cell viability of 0.96 ± 0.035.
`C[C@H]1[C@H](C)CC[C@]2(C(=O)O)CC[C@]3(C)C(=CC[C@@H]4[C@@]5(C)C[C@@H](O)[C@H](O)[C@@](C)(CO)[C@@H]5[C@H](O)C[C@]43C)[C@H]12` [Madecassic acid] (compound dose: 10 uM) was tested, and the cell viability was 0.899 ± 0.14.
`C[C@H](CC[C@@H](OC[C@@H]1O[C@H](OC[C@H]2O[C@@H](O)[C@H](O)[C@@H](O)[C@@H]2O)[C@@H](O)[C@H](O)[C@H]1O)C(C)(C)O)[C@H]1CC[C@@]2(C)[C@@H]3CC=C4[C@@H](CC[C@H](O)C4(C)C)[C@]3(C)[C@H](O)C[C@]12C` [Mogroside IIA1] (compound dose: 10 uM) showed a cell viability of 1.22 ± 0.15.
`CC1=CC[C@@H](C(C)(C)O)CC1` [(-)-α-Terpineol] (compound dose: 10 uM) showed a cell viability of 1.07 ± 0.061.
Work on `C/C=C(/C)C(=O)O[C@H]1C(C)=C[C@]23C(=O)[C@@H](C=C(COC(C)=O)[C@@H](O)[C@]12O)[C@H]1[C@@H](C[C@H]3C)C1(C)C` [20-O-Acetylingenol-3-angelate] (compound dose: 10 uM) yielded a cell viability of 1.1 ± 0.091.
`COC(=O)[C@H]1[C@H]2C[C@@H]3c4[nH]c5cc(OC)ccc5c4CCN3C[C@H]2C[C@@H](OC(=O)c2cc(OC)c(OC)c(OC)c2)[C@@H]1OC` [Reserpine] (compound dose: 10 uM) showed a cell viability of 0.954 ± 0.028.
`COC(=O)C1=CO[C@@H](O[C@@H]2O[C@H](CO)[C@@H](O)[C@H](O)[C@H]2O)[C@H]2[C@@H]1C(=O)C[C@@H]2C` [Verbenalin] (compound dose: 10 uM) gave a cell viability of 0.953 ± 0.052.
